Measured values taken from PubChem BioAssay (NCATS).
Inconclusive results are not listed. Calls of active or inactive are those of the source. Calls follow the shape of the dose curve; as a rule, active = well fitted cell-killing curve with a large enough effect; inconclusive = small, poorly fitted or top-dose-only effect, or effect the other way; inactive = no such curve, though single readings can be large or run the other way.

Assay: Quantitative High-Throughput drug screen in 47 multiple myeloma cell lines against the NCATS MIPE library collection: KMS12PE_JCRB cell viability assay (AID 1918972); also: nearly all actives have a fitted effect of over 30% in size;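 as to viability: 100% = DMSO only wells and 0% = wells with media alone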
Details: KMS12PE myeloma viability, CellTiter-Glo ATP, 48 h; series mostly up to 45.8 µM
How it was run: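 Approved and investigational drugs from MIPE 4.0 were added by pin tool to 500 cells per well. After 48 hours at 37C, ATP-based CellTiter-Glo luminescence indicated remaining viability.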
Potency is read from the fitted curve at half-maximal effect.

Q: For C[C@@H]1CN(Cc2ccc(F)cc2)[C@@H](C)CN1C(=O)c1cc2c(C(=O)C(=O)N(C)C)cn(C)c2cc1Cl, which Potency is on record?
A: 20900 nM (active)

Q: With Cc1ccc(NC(=O)c2cccc(C(C)(C)C#N)c2)cc1Nc1ccc2ncn(C)c(=O)c2c1 as the compound, how does the Potency read?
A: 5900 nM (active)

Q: With CO[C@@H]1[C@H](N(C)C(=O)c2ccccc2)C[C@H]2O[C@]1(C)n1c3ccccc3c3c4c(c5c6ccccc6n2c5c31)C(=O)NC4 as the compound, how does the Potency read?
A: 935 nM (active)

Q: With COc1cccc2cc(-c3nc(C4CCC(C(=O)O)CC4)n4ncnc(N)c34)[nH]c12 (stereo not drawn) as the compound, how does the Potency read?
A: 166 nM (active)

Q: For CCOc1ccc(Cc2cc([C@@H]3O[C@H](CO)[C@@H](O)[C@H](O)[C@@H]3O)ccc2Cl)cc1, which Potency is on record?
A: 26400 nM (active)

Q: With CCCCNc1cc(C(=O)O)cc(S(N)(=O)=O)c1Oc1ccccc1 as the compound, how does the Potency read?
A: inactive

Q: With CS(=O)(=O)c1cccc(CNc2nc(Nc3ccc4c(c3)CCC(=O)N4)ncc2C(F)(F)F)c1 as the compound, how does the Potency read?
A: 4690 nM (active)

Q: With COc1ccc(COc2cc3oc(=O)c4cc(C(C)O)ccc4c3cc2OC)cc1 (stereo not drawn) as the compound, how does the Potency read?
A: 2640 nM (active)

Q: For O=C1CCCC2=C1C(c1[nH]ncc1Cl)N=C(Nc1nc3ccccc3o1)N2 (stereo not drawn), which Potency is on record?
A: 1870 nM (active)

Q: Which Potency does the source give for O=C(O)[C@@H](c1ccc(OCc2ccc3ccccc3n2)cc1)C1CCCC1 here?
A: inactive

Q: Which Potency does the source give for Nc1nc2ccc(OC(F)(F)F)cc2s1 here?
A: inactive

Q: Which Potency does the source give for COc1cc2nccc(Oc3ccc(NC(=O)NC4CC4)c(Cl)c3)c2cc1C(N)=O here?
A: 833 nM (active)

Q: With O=C(Nc1cccnc1)N1CCC(Cc2cccc(Oc3ccc(C(F)(F)F)cn3)c2)CC1 as the compound, how does the Potency read?
A: 16600 nM (active)

Q: Which Potency does the source give for S=C(NCc1ccc2c(c1)OCO2)N1CCN(c2ncnc3c2oc2ccccc23)CC1 here?
A: 1520 nM (active)

Q: For COc1ccc(-c2ccc3c(N4CCOC[C@H]4C)nc(N4CCOC[C@H]4C)nc3n2)cc1CO, which Potency is on record?
A: 59 nM (active)

Q: Which Potency does the source give for Cc1cc2c(C(C)C)c(O)c(O)c(C=O)c2c(O)c1-c1c(C)cc2c(C(C)C)c(O)c(O)c(C=O)c2c1O here?
A: 7430 nM (active)

Q: With COc1ccccc1-c1cccc(-c2c(O)c3cc(C#N)c(Cl)cc3[nH]c2=O)c1 as the compound, how does the Potency read?
A: 48100 nM (active)

Q: With COc1c(Cl)cc2c([nH]c3cnccc32)c1NC(=O)c1cccnc1C as the compound, how does the Potency read?
A: 20900 nM (active)

Q: With CNCc1ccc(-c2[nH]c3cc(F)cc4c3c2CCNC4=O)cc1 as the compound, how does the Potency read?
A: inactive

Q: With CCC(=O)N[C@H]1CC[C@H](C(=O)N(C)c2ccc(-c3nc4ccccc4o3)cc2)C1 as the compound, how does the Potency read?
A: 4690 nM (active)

Q: For CCCS(=O)(=O)Nc1ccc(F)c(C(=O)c2c[nH]c3ncc(Cl)cc23)c1F, which Potency is on record?
A: 16600 nM (active)

Q: Which Potency does the source give for CC(C)(C)NCC(O)c1ccc(O)c(CO)c1 (stereo not drawn) here?
A: inactive

Q: With CNC[C@H](O)c1cccc(O)c1 as the compound, how does the Potency read?
A: inactive

Q: With CS(=O)(=O)Oc1ccc2c(NC(N)=O)c(C(=O)c3ccc(Cl)cc3Cl)oc2c1 as the compound, how does the Potency read?
A: 9350 nM (active)

Assay: Quantitative High-Throughput drug screen in 47 multiple myeloma cell lines against the NCATS MIPE library collection: KMS20_JCRB cell viability assay (AID 1918973); also: nearly all actives have a fitted effect of over 45% in size
Details: CellTiter-Glo ATP, 48 h; series mostly up to 45.8 µM
How it was run: (§1)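 qHTS of the MIPE 4.0 collection: 500 myeloma cells/well, 48 h drug exposure at 37C in 5% CO2, then CellTiter-Glo for 5 min at room temperature before luminescence reading.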

Q: Which Potency does the source give for COc1ccccc1[C@H](c1cccc2ccccc12)[C@@](C)(C#N)C(=O)N1CCC(c2cccc(C(F)(F)F)c2)CC1 here?
A: 1180 nM (active)

Q: Which Potency does the source give for O=C(O)[C@@H](c1ccc(OCc2ccc3ccccc3n2)cc1)C1CCCC1 here?
A: inactive

Q: With COc1ccc(-c2ccc3c(N4CCOC[C@H]4C)nc(N4CCOC[C@H]4C)nc3n2)cc1CO as the compound, how does the Potency read?
A: 9.3 nM (active)

Q: For CC(C)(C)NCC(O)c1ccc(O)c(CO)c1 (stereo not drawn), which Potency is on record?
A: inactive

Assay: Quantitative High-Throughput drug screen in 47 multiple myeloma cell lines against the NCATS MIPE library collection: KMS21BM_JCRB cell viability assay (AID 1918974)
Details: ATP luminescence, 48 h; viability: at 45.8 µM (top of the series) unless noted
How it was run: as §1

Q: With CC[C@H](Nc1ncnc2nc[nH]c12)c1nc2cccc(F)c2c(=O)n1-c1ccccc1 as the compound, how does the Potency read?
A: inactive

Q: Which Potency does the source give for CO[C@@H]1[C@H](N(C)C(=O)c2ccccc2)C[C@H]2O[C@]1(C)n1c3ccccc3c3c4c(c5c6ccccc6n2c5c31)C(=O)NC4 here?
A: 166 nM (active)

Q: With COc1cccc2cc(-c3nc(C4CCC(C(=O)O)CC4)n4ncnc(N)c34)[nH]c12 (stereo not drawn) as the compound, how does the Potency read?
A: 469 nM (active)

Q: For COc1ccccc1[C@H](c1cccc2ccccc12)[C@@](C)(C#N)C(=O)N1CCC(c2cccc(C(F)(F)F)c2)CC1, which Potency is on record?
A: 9350 nM (active)

Q: Which Potency does the source give for O=C(Nc1cccnc1)N1CCC(Cc2cccc(Oc3ccc(C(F)(F)F)cn3)c2)CC1 here?
A: 9350 nM (active)

Q: Which Potency does the source give for S=C(NCc1ccc2c(c1)OCO2)N1CCN(c2ncnc3c2oc2ccccc23)CC1 here?
A: 1210 nM (active)

Q: For COc1ccc(-c2ccc3c(N4CCOC[C@H]4C)nc(N4CCOC[C@H]4C)nc3n2)cc1CO, which Potency is on record?
A: 66.2 nM (active)

Q: With COc1ccccc1-c1cccc(-c2c(O)c3cc(C#N)c(Cl)cc3[nH]c2=O)c1 as the compound, how does the viability read?
A: 162% [at 92.2 µM] (active)

Q: Which Potency does the source give for CC(C)(C)NCC(O)c1ccc(O)c(CO)c1 (stereo not drawn) here?
A: inactive

Q: Which Potency does the source give for CS(=O)(=O)Oc1ccc2c(NC(N)=O)c(C(=O)c3ccc(Cl)cc3Cl)oc2c1 here?
A: 2350 nM (active)
